Results from PubChem BioAssay AID372 (MTDP, 2006).
The campaign covered roughly 100,000 compounds. About 770 (0.77%) were called active. Cut-off read from the data, not from the text of the source: active = inhibition above about 50%; inactive = the rest. The sample as a whole holds a higher share of actives than the screen did.

The compounds below were run against Gag-Pol polyprotein (Human immunodeficiency virus type 1 group M subtype B (isolate HXB2)) (UniProt P04585) (assay: RNase H inhibition, HIV 1 Gag Pol polyprotein, FRET biochemical assay, screening (AID 372)). Conditions: HIV-1 RT RNase H, FRET RNA/DNA substrate fluorescence; at 10 µM; active compounds read high.

SMILES | inhibition
O=C(Nc1ccc(-c2noc(-c3ccccc3F)n2)cc1)c1cccs1 | 10% (inactive)
COc1ccc2oc(=O)c(-c3csc(/N=C/c4ccccc4O)n3)cc2c1 | 67% (active)
Cc1ccc(-c2cc(C(F)(F)F)n3nc(C(N)=O)c(Cl)c3n2)cc1 | 11% (inactive)
COC(=O)CN1C(=O)c2cccc3cccc(c23)C1=O | 7% (inactive)
Oc1ccc(C=Nc2ccc(O)cc2)cc1 | 4% (inactive)
O=C(Nc1ccc(F)cc1)c1sc2cc(Cl)ccc2c1Cl | 6% (inactive)
CCc1c(C)sc(NC(=O)c2ccc(OC)c(OC)c2)c1C(=O)OC | 16% (inactive)
O=C(/C=C/c1ccc(Cl)cc1)Nc1ccc(-c2nc3ccccc3o2)cc1 | 52% (active)
Cc1ccc2c(c1)-c1c(ssc1=S)C(C)(C)N2C(=O)c1ccco1 | 48% (inactive)
Cc1cccc(OCCn2cc(C=C3C(=O)NC(=S)NC3=O)c3ccccc32)c1 | 7% (inactive)
Cc1ccc(-c2nc3ccccc3s2)cc1NC(=O)c1ccc(Cl)c([N+](=O)[O-])c1 | 3% (inactive)
O=C1NC(=S)S/C1=C/c1ccc(O)c(Br)c1 | 3% (inactive)
O=C(NC(=S)Nc1ccc(Br)cc1)c1ccc(Cl)cc1 | 1% (inactive)
O=C1NC(=O)N(c2ccc(Br)cc2)C(=O)/C1=C/c1ccco1 | 12% (inactive)
COc1ccc(NC(=O)c2sc3cc(C)ccc3c2Cl)c(OC)c1 | 3% (inactive)
CC1=NN(c2ccc(S(N)(=O)=O)cc2)C(=O)/C1=C\c1ccc(-c2ccc(Cl)c([N+](=O)[O-])c2)o1 | 80% (active)
Cc1ccc([N+](=O)[O-])cc1NC(=O)c1cccc2c1C(=O)c1ccccc1-2 | 0% (inactive)
Nc1cc(=O)[nH]c(SCC(=O)c2ccc(O)c(O)c2)n1 | 8% (inactive)
CCOc1ccccc1NC(=O)CN(c1ccc(C)c(Cl)c1)S(C)(=O)=O | 8% (inactive)
CCC(=O)Nc1cc(-c2nc3cc(Cl)ccc3o2)ccc1C | 0% (inactive)
Cc1sc2nc(-c3ccc(Br)cc3)[nH]c(=O)c2c1C | 8% (inactive)
COc1ccc(CC(=O)Nc2ccc(Br)c(C)c2)cc1OC | 12% (inactive)
Cc1ccc2nc(-c3ccc(NC(=S)NC(=O)c4ccc(C)c(C)c4)cc3)oc2c1 | 18% (inactive)
CCOC(=O)C1=C(C)N=c2s/c(=C\c3ccc(-c4cc(C)c(C)c([N+](=O)[O-])c4)o3)c(=O)n2C1c1ccc(N(C)C)cc1 (stereo unspecified) | 56% (active)

SMILES | inhibition
O=c1oc2cc(OCc3c(F)cccc3Cl)ccc2cc1-c1ccccn1 | 8% (inactive)
Cn1c(=O)c(Sc2ccccc2)c(Sc2ccccc2)c2ccccc21 | 43% (inactive)
CC1=C(C(=O)Nc2ccc(Br)cc2)C(c2ccc(Br)cc2)NC(=S)N1 (stereo unspecified) | 11% (inactive)
CCC1CCCCN1S(=O)(=O)c1ccc(Cl)c([N+](=O)[O-])c1 (stereo unspecified) | 12% (inactive)
COc1ccc(S(=O)(=O)N(CCc2ccccc2)CC(=O)NC2CCCCC2)cc1 | 4% (inactive)
O=C(O)c1c(-c2ccccc2)oc2ccc(OCc3ccccc3)cc12 | 0% (inactive)
O=C(/C=C/c1cccs1)Nc1ncc(Cc2ccccc2Cl)s1 | 4% (inactive)
CS/C(N)=N\N=C\c1cc([N+](=O)[O-])ccc1O | 18% (inactive)
O=C1C2C3C=CC(CC3)C2C(=O)N1/N=C/c1ccccc1I (stereo unspecified) | 59% (active)
O=C(Cc1ccccc1)Nc1ccncc1 | 11% (inactive)
Clc1ccccc1-c1nc(-c2cccnc2)no1 | 20% (inactive)
Cc1cccc(C)c1NC(=O)c1ccc(N(Cc2ccc(Cl)cc2)S(C)(=O)=O)cc1 | 15% (inactive)
O=C(Nc1ccc2oc(-c3cccc(F)c3)nc2c1)c1sc2ccccc2c1Cl | 52% (active)
COc1ccc(NC(=NCCc2ccccc2)SC2CC(=O)N(c3ccc(F)cc3)C2=O)cc1 (stereo unspecified) | 9% (inactive)
O=C(NC(=S)Nc1cccc(-c2nc3cc(Cl)cc(Cl)c3o2)c1)c1cccc(F)c1 | 58% (active)
CCOC(=O)C1=C(C)N=c2s/c(=C\c3ccc(-c4ccc(Cl)c(Cl)c4)o3)c(=O)n2C1c1ccc(OC)c(OC)c1 (stereo unspecified) | 9% (inactive)
O=C(Cc1ccc(Cl)cc1)Nc1ccc2oc(-c3ccc(F)cc3)nc2c1 | 54% (active)
CCOc1cc(C(=S)N2CCCCC2)ccc1O | 8% (inactive)
O=C(CCCN1C(=O)c2cccc3cccc(c23)C1=O)N1CCCCC1 | 29% (inactive)
N#C/C(=C\Nc1ccccc1Cl)c1nc(-c2ccc(Br)cc2)cs1 | 2% (inactive)
CC1CCCN(C2=NC(=O)/C(=C\c3cccc(O)c3)S2)C1 (stereo unspecified) | 12% (inactive)
CCOc1cc(CN2CCCCC2)ccc1OC | 19% (inactive)
O=C(N/N=C/c1cc([N+](=O)[O-])ccc1Cl)c1cc2ccccc2o1 | 35% (inactive)
O=C(NC(=S)Nc1ccc(F)c([N+](=O)[O-])c1)c1cccc(Cl)c1 | 22% (inactive)

SMILES | inhibition
Cc1cc(OC(=O)C2CC2)c2c(C)c(Cc3ccccc3)c(=O)oc2c1 | 55% (active)
O=C(Nc1ncc(S(=O)(=O)c2ccc([N+](=O)[O-])cc2)s1)c1ccc(Cl)cc1Cl | 6% (inactive)
CN1C[N+]([O-])=C(c2ccccc2)C1(C)C | 3% (inactive)
O=C1NC(=O)N(c2ccc(Cl)cc2)C(=O)/C1=C\C=C\c1ccccc1[N+](=O)[O-] | 14% (inactive)
O=C(/C=C/c1ccccc1)NC(=S)Nc1ccc(Br)cn1 | 21% (inactive)
COc1ccc(OCCOc2ccc(Br)cc2/C=C2\SC(=S)NC2=O)cc1 | 34% (inactive)
O=C(Nc1nnc(-c2ccc3c(c2)OCO3)s1)c1sc2ccccc2c1Cl | 5% (inactive)
O=C(Oc1ccc(Cl)cc1)c1ccc(Cl)cc1 | 11% (inactive)
COc1ccc(-c2csc(N3N=C(c4ccc(Cl)cc4)CC3c3ccc(OC)c(OC)c3)n2)cc1F (stereo unspecified) | 3% (inactive)
O=S(=O)(Nc1cccc(I)c1)c1ccccc1 | 0% (inactive)
COc1ccc(C(=O)Nc2ccc(Cc3ccncc3)cc2)cc1OC | 6% (inactive)
Cc1nn(C(=O)C(C)N2C(=O)c3ccccc3C2=O)c(C)c1Br (stereo unspecified) | 41% (inactive)
COc1cccc2cc(C(C)=O)c(=O)oc12 | 3% (inactive)
Cc1cc(C)cc(OCCOc2ccc([N+](=O)[O-])cc2/C=C2\SC(=S)NC2=O)c1 | 38% (inactive)
Cc1ccc(S(=O)(=O)NC(=O)OC(c2ccccc2)C(F)(F)F)cc1 (stereo unspecified) | 0% (inactive)
O=C(Nc1ncc(S(=O)(=O)c2ccc([N+](=O)[O-])cc2)s1)c1ccccc1Cl | 54% (active)
CCN(CC)c1ccc(/C=C2/C(=O)NC(=O)N(Cc3ccco3)C2=O)c(OC)c1 | 45% (inactive)
CC1=C(C(=O)OC2CCCCCC2)C(c2ccccc2I)NC(=O)N1C (stereo unspecified) | 52% (active)
O=C(Nc1cccc(Cl)c1)OCCOc1cccc(F)c1 | 58% (active)
Cc1ccc(/C=C2\SC(=S)N(CCC(=O)Nc3cc(Cl)cc(Cl)c3)C2=O)cc1 | 14% (inactive)
COc1ccc(OCC(=O)Nc2ccc(-c3nc4cc(C)ccc4o3)cc2)cc1 | 19% (inactive)
Cc1ccc2nc(-c3cccc(NC(=O)c4ccc([N+](=O)[O-])cc4)c3)oc2c1 | 54% (active)
COc1cccc(C(=O)NC(=S)Nc2ccc3oc(-c4ccccc4Cl)nc3c2)c1 | 12% (inactive)
